PfHsp40 rescue: restores yeast growth despite PfHsp40 toxicity; S. cerevisiae expressing PfHsp40, growth rescue, ATP luminescence; growth rescue, % at 12.5 µM; hit rate 0.68% among 340,000; AID 504582; in the data active means growth rescue above about 28%, passing the limit was not always enough;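 further: yeast W303a lacking pdr1 and pdr3 grown in galactose medium; growth measured after three days at 30 °C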
CCHFV vOTU inh: blocks the CCHF virus ovarian tumor domain protease | CCHFV vOTU protease, Pep-AMC fluorescence | hit rate 0.55% among 370,000 | inhibition, % at 11.5 µM | AID 651958; in the data active means inhibition above about 30%; further: 0% = vehicle wells with enzyme and 100% = no enzyme wells
Yp Topo-I inh: inhibitors of Yersinia pestis topoisomerase I; Y. pestis Topo-I cleavage product accumulation, plate reader; activity, % at 10 µM; AID 504884; hit rate 0.064% among 360,000; in the data active means activity above about 50%, passing the limit was not always enough
BJeLR viability: BJeLR cell viability loss; BJeLR (HRASV12) viability, CellTiter-Glo ATP luminescence, 48 h; inhibition, % (test concentration not listed); hit rate 0.17% among 300,000; AID 1554; in the data active means inhibition above about 50%
PrP UTR inh: suppresses PrP 5' UTR mRNA reporter expression. hit rate 0.35% among 340,000. cell-based PrP 5' UTR mRNA reporter, plate reader. AID 488862. inhibition, % (concentration not given with the values); in the data active means inhibition above about 52%; further: 0 = median of the neutral control wells
PrPC surface inh: inhibitors of human cell surface prion protein PrPC | hit rate 0.43% among 370,000 | P04156 | inhibition, % at 13.8 µM | TR-FRET read-out | AID 720596; in the data active means inhibition above about 24%; further: 0% = median of the test wells and 100% = reference compound wells
PrPC TRFRET cf: cell surface PrPC inhibition, TR-FRET confirmation. shares compounds with PrPC surface inh. cell surface PrPC level. inhibition, % at 13.8 µM. hit rate 65% among 1,500; in the data active means inhibition above about 25%
LD9 cytotox: kills or reduces viability of LD9 cells in PrPc counter-screen. shares compounds with PrPC surface inh. LD9 cells cytotoxicity, luminescence viability. inhibition, % at 13.8 µM. hit rate 29% among 1,500. AID 743201; in the data active means inhibition above about 9.5%
An asterisk follows results filed as active; x = not tested or not shown; ! = not active in a repeat. The list is not random: actives were taken first. Their share in the collection is about 2%.

SMILES | PfHsp40 rescue | CCHFV vOTU inh | Yp Topo-I inh | BJeLR viability | PrP UTR inh | PrPC surface inh | PrPC TRFRET cf | LD9 cytotox
O=C(NCc1ccccc1)[C@@H]1CCCN1C(=O)[C@H]1CCCN1C(=O)c1ccccc1F | x | -10.8 | x | x | x | 6.8 | x | x
O=C(CSc1cccc2cccc(Cl)c12)OCC(=O)N1CCN(C(=O)c2ccco2)CC1 | -0.4 | 1.0 | -9.3 | 7.1 | -6.0 | 42.9* | 43.7* | -0.6
CCOCCCNC(=S)NC1CC2CCC(C1)N2Cc1ccccc1 (stereo not given) | 1.9 | 7.2 | 6.4 | 6.7 | -38.4 | -15.8 | x | x
O=C(N[C@@H](Cc1cccnc1)C(=O)N1CCC[C@H]1C(=O)NC1CCCC1)c1ccccc1 | x | -5.0 | x | x | x | -1.3 | x | x
O=C(CCl)Nc1nc(-c2ccco2)c(-c2ccco2)s1 | 3.8 | 4.5 | -16.0 | -3.2 | -18.0 | 43.8* | 31.9* | -4.7
CCCCOCCCNC(=O)C[C@H]1C[C@@]2(C(=O)OC)C(=C[C@H](C(C)C)O[C@@H]2C2CC2)N(Cc2ccco2)C1=O | x | 10.2 | x | x | x | 4.3 | x | x
CCc1cc2c(=O)c(-c3ccc4c(c3)OCCO4)c(C)oc2cc1OS(C)(=O)=O | -0.7 | 28.9 | 22.8 | -5.4 | -22.9 | 30.9* | 40.2* | 4.9
Cn1c(SCc2ccc(Cl)cc2)nnc1-c1ccc2nonc2c1 | -0.6 | -6.2 | 2.5 | 13.0 | -14.6 | 70.0* | -24.1 | -0.4
CC(C)OC(=O)CSc1nnc(CNc2ccc(Cl)cc2)n1C | 0.2 | -15.9 | 6.5 | 4.1 | -16.2 | -1.3 | x | x
CCOc1ccc(S(=O)(=O)n2cc(-c3ccc(F)cc3)c(N)n2)cc1 | 2.4 | 0.1 | 11.2 | 10.9 | -18.3 | 4.4 | x | x
CCCCCCCCN1C(=O)[C@H](CC(=O)NCC2CCCCC2)C[C@@]2(C(=O)OC)CC(C)(C)CC=C12 | x | 25.9 | x | x | x | -18.5 | x | x
NC(Cc1ccc(Cl)cc1)c1csc(Nc2ncccn2)n1 (stereo not given) | x | -2.9 | 6.4 | x | x | 51.5* | 59.6* | 13.5*
Cc1cc([N+](=O)[O-])nn1Cc1ccc(C(=O)N/N=C/c2ccc(O)cc2O)cc1 | 2.6 | 10.9 | -13.8 | -1.1 | -16.6 | 31.9* | 29.5* | 21.4*
Cc1c(C(=O)Nc2ccncc2)sc2nc(-c3ccc(F)cc3)cn12 | 2.0 | 2.7 | -0.9 | -10.1 | -19.1 | 55.8* | 52.8* | 12.1*
N#CC(=Cc1ccc(O)cc1)C(N)=C(C#N)C#N | 1.2 | 10.0 | 21.2 | x | 47.5 | 63.8* | 7.2 | -4.2
Cc1ncc(CO)c(/C=N/NC(=O)c2cc3c(s2)CCCC3)c1O | 19.0 | -29.1 | -12.5 | 8.2 | 13.3 | 39.8* | 23.2 | 14.9*
COc1ccc(C(N)c2csc(Nc3ncccn3)n2)cc1 (stereo not given) | x | -7.3 | 7.7 | x | x | 36.2* | 17.8 | -5.8
CC(=O)OCCCN1CCC2(CCCCC2)C1=O | x | -1.2 | x | x | x | -3.1 | x | x
C[C@@]12C(=O)Nc3ccc(Cl)cc3C(=O)N1[C@H]1c3cc(Cl)ccc3OC[C@@H]1[C@@H]2c1ccccc1 | -0.8 | 16.2 | 2.0 | x | -5.3 | 26.0* | 16.2 | -7.9
COC(=O)[C@]12C[C@H](CC(=O)N3CCCC3)C(=O)N(Cc3ccccc3)C1=C[C@H](C(C)C)O[C@@H]2C1CC1 | x | 8.2 | x | x | x | 17.9 | x | x
C[C@H]1CN([C@@H](C)CO)C(=O)c2cccc(NC(=O)c3ccncc3)c2O[C@H]1CN(C)C(=O)Nc1ccccc1 | -0.4 | -1.3 | -4.5 | x | -6.5 | -2.5 | x | x
O=[N+]([O-])c1ccc(N2CCCC2)c2ncccc12 | 1.8 | -5.3 | 5.6 | -4.0 | -15.3 | -3.2 | x | x
Cc1nc(-c2ccc(S(=O)(=O)Nc3ccc(Br)cc3Cl)s2)cs1 | 25.8* | 6.5 | 14.8 | 0.6 | -16.2 | 37.0* | 53.4* | -1.8
COc1cccc(S(=O)(=O)Nc2ccc(C(O)(C(F)(F)F)C(F)(F)F)cc2)c1 | x | 20.1 | -13.0 | x | x | 6.4 | x | x
COc1ccc(CC(N)c2csc(Nc3ncccn3)n2)cc1 (stereo not given) | x | 3.9 | 0.7 | x | x | 37.9* | 37.5* | 2.9
O=[N+]([O-])c1ccc(OS(=O)(=O)Cc2ccccc2)cc1 | 0.7 | 8.2 | -8.1 | -1.4 | -20.8 | -7.3 | x | x
C[C@@]12CCC=C[C@H]1[C@H](c1ccc3ccccc3c1)N(Cc1ccccc1)C2=O | 0.7 | 6.8 | 23.6 | 10.4 | -6.9 | 1.2 | x | x
C/C(=N\Nc1nc2ccccc2[nH]1)c1ccccn1 | 0.1 | -6.7 | -17.0 | 74.2* | 25.6 | 26.4* | 48.5* | 69.1*
